Results from PubChem BioAssay AID1159580 (chemical genetic matrix, 2015).
Several values for one entry are separate records, joined by “and”; a condition that tells them apart may be missing. Equal values may be shown once. The campaign covered roughly 5,500 compounds. About 2,000 (36%) were called active. Inconclusive results (about 18%) are left out. Cut-off read from the data, not from the text of the source: active = normalized growth mostly below about 0.91 (no sharp cut-off); inconclusive = no clear call, values can overlap the other calls; inactive = mostly above about 0.92. The list shows a part of the results.

Assay: chemical genetic growth profiling, strain panel (AID 1159580);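 note: tested at 20 µM; growth read once vehicle control cultures reached saturation at 30 °C; 1 = growth at the plate median or of vehicle wells; lower values mean less growth of the strain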
Settings: S. cerevisiae deletion strains, growth OD

Measured: normalized growth

CC(=O)O[C@H]1C[C@H](O[C@H]2[C@@H](O)C[C@H](O[C@H]3[C@@H](O)C[C@H](O[C@H]4CC[C@@]5(C)C(CCC6C5C[C@@H](O)[C@]5(C)[C@@H](C7=CC(=O)OC7)CC[C@]65O)C4)O[C@@H]3C)O[C@@H]2C)O[C@H](C)[C@H]1O[C@@H]1O[C@H](CO)[C@@H](O)[C@H](O)[C@H]1O (stereo not given in full)
inactive: locus YAL021C, strain ccr4, active compounds read low 1 | locus YAL026C, strain drs2, active compounds read low 0.996 | locus YAL030W, strain snc1, active compounds read low 1 | locus YBL061C, strain skt5, active compounds read low 0.991 | locus YBR009C, strain hhf1, active compounds read low 0.995 | locus YBR021W, strain FUR4, active compounds read low 1.02 | locus YBR023C, strain chs3, active compounds read low 0.999 | locus YBR171W, strain sec66, active compounds read low 0.995 | locus YBR229C, strain ROT2, active compounds read low 1.01 | locus YBR231C, strain swc5, active compounds read low 0.987 | locus YBR279W, strain paf1, active compounds read low 0.996 | locus YCL011C, strain gbp2, active compounds read low 1 | locus YCL016C, strain dcc1, active compounds read low 0.996 | locus YCL029C, strain bik1, active compounds read low 0.985 | locus YCL061C, strain MRC1, active compounds read low 0.999 | locus YCL069W, strain vba3, active compounds read low 0.993 | locus YCR088W, strain abp1, active compounds read low 0.989 | locus YDL005C, strain med2, active compounds read low 0.996 | locus YDL035C, strain GPR1, active compounds read low 1.03 | locus YDL040C, strain nat1, active compounds read low 0.994 | locus YDL074C, strain BRE1, active compounds read low 1.02 | locus YDL101C, strain DUN1, active compounds read low 1.02 | locus YDL134C, strain PPH21, active compounds read low 1.02 | locus YDL185W, strain tfp1, active compounds read low 1 | locus YDL192W, strain arf1, active compounds read low 1.01 | locus YDR001C, strain nth1, active compounds read low 0.994 | locus YDR069C, strain doa4, active compounds read low 0.988 | locus YDR101C, strain arx1, active compounds read low 0.983 | locus YDR137W, strain rgp1, active compounds read low 0.997 | locus YDR150W, strain NUM1, active compounds read low 1.01 | locus YDR159W, strain sac3, active compounds read low 0.981 | locus YDR162C, strain NBP2, active compounds read low 1.02 | locus YDR195W, strain ref2 0.961 | locus YDR297W, strain sur2, active compounds read low 0.994 | locus YDR318W, strain mcm21, active compounds read low 0.989 | locus YDR334W, strain swr1, active compounds read low 0.999 | locus YDR335W, strain msn5, active compounds read low 1 | locus YDR388W, active compounds read low 0.989 | locus YDR392W, strain spt3, active compounds read low 0.979 | locus YDR502C, strain sam2, active compounds read low 1.01 | locus YEL003W, strain gim4, active compounds read low 0.995 | locus YEL037C, strain rad23, active compounds read low 0.999 | locus YEL061C, strain CIN8 (second series), active compounds read low 0.99 | locus YEL061C, strain CIN8, active compounds read low 1.01 | locus YER015W, strain faa2, active compounds read low 0.994 | locus YER016W, strain bim1, active compounds read low 0.993 | locus YER110C, active compounds read low 0.984 | locus YER111C, strain swi4, active compounds read low 0.997 | locus YER155C, strain BEM2 (second series), active compounds read low 1.01 | locus YER155C, strain BEM2, active compounds read low 1 | locus YER167W, strain BCK2, active compounds read low 1.01 | locus YFR010W, strain ubp6, active compounds read low 0.994 | locus YGL078C, strain dbp3, active compounds read low 1.01 | locus YGL086W, strain mad1, active compounds read low 0.998 | locus YGL167C, strain pmr1, active compounds read low 1 | locus YGL173C, strain kem1, active compounds read low 1 | locus YGL227W, strain vid30, active compounds read low 0.987 | locus YGL240W, strain doc1, active compounds read low 0.995 | locus YGL248W, strain PDE1, active compounds read low 1.01 | locus YGL253W, strain hxk2, active compounds read low 0.997 | locus YGR078C, strain PAC10, active compounds read low 1 | locus YGR135W, strain pre9, active compounds read low 1.01 | locus YGR229C, strain SMI1, active compounds read low 1.02 | locus YGR252W, strain gcn5, active compounds read low 1.17 | locus YHR013C, strain ard1, active compounds read low 0.969 | locus YHR027C, strain rpn1, active compounds read low 0.999 | locus YHR030C, strain SLT2, active compounds read low 1 and 0.975 | locus YHR079C, strain IRE1, active compounds read low 0.966 | locus YHR094C, strain hxt1, active compounds read low 0.973 | locus YHR129C, strain ARP1, active compounds read low 1.01 | locus YHR142W, strain chs7, active compounds read low 0.996 | locus YHR200W, strain rpn10, active compounds read low 1 | locus YIL066C, strain RNR3, active compounds read low 1.01 | locus YIL073C, strain SPO22, active compounds read low 1.08 | locus YIL125W, strain kgd1, active compounds read low 1 | locus YIR030C, strain dcg1, active compounds read low 0.988 | locus YJL092W, strain hpr5, active compounds read low 1 | locus YJL095W, strain BCK1 (second series), active compounds read low 0.998 | locus YJL095W, strain BCK1, active compounds read low 1 and 0.977 | locus YJL115W, strain asf1, active compounds read low 0.996 | locus YJL129C, strain trk1, active compounds read low 0.998 | locus YJL134W, strain LCB3, active compounds read low 1.01 | locus YJL154C, strain vps35, active compounds read low 0.993 | locus YJL164C, strain tpk1, active compounds read low 1.01 | locus YJL166W, strain qcr8, active compounds read low 1 | locus YJL168C, strain set2, active compounds read low 0.982 | locus YJL187C, strain SWE1 (second series), active compounds read low 1.01 | locus YJL187C, strain SWE1, active compounds read low 0.995 | locus YJR043C, strain POL32, active compounds read low 0.999 | locus YJR066W, strain TOR1, active compounds read low 0.933
